This is an account of results in PubChem BioAssay AID1259389 (Center for Chemical Genomics, University of Michigan, 2018).

Hit rate of the full screen: of about 100,000 compounds, about 620 (0.62%) were called active. For the sample, actives were picked, then their nearest neighbours and some compounds at random. A number with no mark means an inactive call. The calls were made as follows: active = z-score of 3 or more in at least 2 runs; inactive = the rest.

This assay can be described thus: TAR RNA-Tat peptide displacers, HIV-1, primary screen, biochemical, FRET, FAM/TAMRA-labeled Tat (AID 1259389). The conditions noted are these: HIV-1 TAR RNA, Tat peptide displacement FRET; hits give high values.
As for `CCc1c(CN2CCN(Cc3ccccc3)CC2)csc1C`, the z-score is 1.69.

On to `C=CCSc1ncc(Cl)c(C(=O)Nc2c(C(=O)Nc3ccc(OC)cc3)oc3ccccc23)n1`, for which the z-score was 1.45.

Consider `CC(=O)N1N=C(c2cc(C3CC3)nc3ccccc23)OC1c1ccc([N+](=O)[O-])s1` (stereo unspecified), for which the z-score is 2.1.

As for `CCCCc1nn2c(=O)cc(CSc3n[nH]c(CC(C)C)n3)nc2s1`, the z-score is -1.13.

In the case of `CCc1ccc(S(=O)(=O)Nc2cccc(-c3ccc(S(C)(=O)=O)nn3)c2)s1`, the z-score was -0.88.

As to `COCCNc1c(-c2ccc(Cl)cc2)c(=O)c1=O`, the z-score is 0.52.

As to `Cc1cccc(C(=O)OCc2cc(=O)n3nc(C)sc3n2)c1`, the z-score is -0.36.

`COc1cccc(C2Nc3cccc4cccc(c34)N2)c1`: the z-score is 21.3 (active).

As to `C#CCSc1nc2c(c(=O)[nH]1)C(c1ccc(OCCCC)cc1)CC(=O)N2` (stereo unspecified), the z-score was -0.97.

`CCCNS(=O)(=O)c1ccc2c(c1)CC(C)N2C(=O)C1CC1` (stereo unspecified): the z-score was 0.52.

Take `COc1cccc(C2CC(=O)N3CN(c4ccc(Br)cc4)CSC3=C2C#N)c1` (stereo unspecified): the z-score is -2.72.

Regarding `CC1CCN(S(=O)(=O)c2ccc3nc(Nc4cc(F)ccc4F)ccc3c2)CC1`, the z-score is 1.

Consider `Cc1cc2c3c([nH]c2cc1S(=O)(=O)Nc1ccccc1F)CC(C)(C)CC3=O`, for which the z-score was 0.08.

Turning to `COc1cccc(C2Nc3cccc4cccc(c34)N2)c1OC`, the z-score was 3.46.

On to `CC(=O)N1N=C(c2cc(C3CC3)nc3ccccc23)OC1c1ccc(F)cc1` (stereo unspecified), for which the z-score is 21.6 (active).

On to `Cc1ccc(-c2ncnc3c(C#N)c4ccccn4c23)cc1`, for which the z-score was 2.39.

On to `CC1Sc2ccc(S(=O)(=O)N(C)c3ccc(Br)cc3)cc2NC1=O` (stereo unspecified), for which the z-score was 1.17.

As to `CC(C)OC(=O)c1ccc(N2CC(O)=C(c3nc4ccccc4n3C)C2=N)cc1`, the z-score was -0.32.

On to `CC1CCCCN1CCCNC(=O)c1noc2c1CCc1sccc1-2` (stereo unspecified), for which the z-score is 1.13.

`CCCCN(C)S(=O)(=O)c1cc(-c2cc(C)no2)ccc1CC`: the z-score was 2.74.

In the case of `COc1cccc(Nc2nc(-c3cc(OC)ccc3OC)no2)c1`, the z-score was 1.24.

With `Cc1cc(=O)oc2c1c(C)nn2-c1ccc(Cl)cc1`, the z-score was 6 (active).

For `C=CCOc1ccc(C2c3c(oc4ccc(F)cc4c3=O)C(=O)N2CCOC)cc1` (stereo unspecified), the z-score was 2.08.

Consider `CN1CCN(C(=O)Cn2ncn3cccc3c2=O)CC1`, for which the z-score is 1.42.

On to `O=C(CSc1nnc(-c2cccnc2)n1-c1ccccc1)c1ccc(F)cc1`, for which the z-score is 1.26.

Regarding `CC1CCCCC1NC(=O)C1(C)Cn2c(cc3sccc32)C(=O)N1Cc1ccco1` (stereo unspecified), the z-score is 2.7.

For `O=C(c1ccccc1)c1ccc2nc(NCCCO)c3nncn3c2c1`, the z-score is -1.78.

For `CC(C)CNc1oc(-c2ccc(S(=O)(=O)N3CCc4ccccc4C3)cc2)nc1C#N`, the z-score is 0.36.

For `CCC1Sc2ccc(S(=O)(=O)CCC(=O)NCCc3sccc3C)cc2NC1=O` (stereo unspecified), the z-score was -0.87.

Consider `O=C(O)c1ccc2c(=O)[nH]c3c(C(=O)NC4CCCCC4)sc(=S)n3c2c1`, for which the z-score was 10.3 (active).

`CSc1cccc(NC(=O)CSc2nnc(C)n3c2cc2oc(C)cc23)c1`: the z-score is 0.7.

Take `Cc1cccc(C)c1OCc1cc(=O)n2nc(-c3ccco3)sc2n1`: the z-score is 36.5 (active).

With `Cc1ccc2cc(-c3noc(CC(C)C)n3)c(=O)[nH]c2c1`, the z-score is -1.58.

For the compound `Cc1cc2nc(COC(=O)c3ccccc3Cl)cc(=O)n2o1`, the z-score was 0.42.

In the case of `Cn1c(=O)oc2cc(S(=O)(=O)CCC(=O)Nc3cccc(F)c3)ccc21`, the z-score was 0.47.

Turning to `COc1ccc(C2CC(=O)C3=C(C2)Nc2ccccc2NC3c2cccc(Cl)c2)cc1` (stereo unspecified), the z-score was -1.58.

Turning to `CCC(C)NC(=O)c1ccc2c(=O)n(C)c3n[nH]c(=O)n3c2c1` (stereo unspecified), the z-score is -1.23.

`CCCc1cc(=O)[nH]c(Nc2cccc(Br)c2)n1`: the z-score is 0.79.

As for `Cc1nnc(NC(=O)CN2C(=O)c3cccnc3Sc3ccccc32)s1`, the z-score was 1.32.

As for `COc1cccc(-c2nc(-c3cc4cc(C)ccc4[nH]c3=O)no2)c1`, the z-score was 0.22.

As to `Cc1ccc(-c2nc(CSCC(=O)NC3CC3)no2)cc1`, the z-score was 0.42.

For the compound `Cc1nc2ccccc2n1CCNS(=O)(=O)c1ccc2c(c1)oc(=O)n2C`, the z-score was 3.26 (active).

In the case of `CN(C)CCCNc1oc(-c2ccc(S(=O)(=O)N3CCc4ccccc4C3)cc2)nc1C#N`, the z-score is 11.4 (active).

`Cc1cc(NS(=O)(=O)c2ccc3[nH]c(=O)ccc3c2)ccc1Br`: the z-score was 3.75 (active).

For the compound `CC1CCC(NC(=O)C2(C)Cn3c(cc4occc43)C(=O)N2c2ccc(Cl)cc2)CC1` (stereo unspecified), the z-score was 5.26 (active).

Turning to `NC(=O)Cn1c(=O)n(Cc2ccc(Cl)cc2)c(=O)c2cccnc21`, the z-score is -0.39.

In the case of `Cc1cc(C)cc(NC2c3ncccc3C(=O)N2c2ccccc2)c1` (stereo unspecified), the z-score was -1.21.

Regarding `CCCC(=O)Nc1ccc2nc(SCc3cc(=O)n4nc(C)sc4n3)sc2c1`, the z-score was 0.47.

As to `CCCS(=O)(=O)Nc1cccc(-c2ccc(S(=O)(=O)CC)nn2)c1`, the z-score was -0.4.

For `COc1cc(C2CC(=O)N3CN(c4ccccc4)CSC3=C2C#N)ccc1O` (stereo unspecified), the z-score was 31.5 (active).

For `CCc1cccc(NS(=O)(=O)c2ccc(/C=C/c3onc(C)c3[N+](=O)[O-])cc2)c1`, the z-score was 1.16.

In the case of `Cn1c(=O)oc2cc(S(=O)(=O)N3CCC(C(=O)NCCC4=CCCCC4)CC3)ccc21`, the z-score is -0.51.

Take `Cc1ccsc1CCNC(=O)CCS(=O)(=O)c1ccc2c(c1)CC(C)N2C(=O)C1CC1` (stereo unspecified): the z-score is -0.02.

Turning to `CCCC1CNc2cc(C)ccc2O1` (stereo unspecified), the z-score was 2.06.

Regarding `Oc1ccc(C2Nc3cccc4cccc(c34)N2)cc1`, the z-score is 4.86 (active).

Take `COc1ccccc1C1Nc2ccc(C(=O)O)cc2C2C3CCC(C3)C12` (stereo unspecified): the z-score is 8.02.

Regarding `Cc1[nH]c2ccccc2c1C(=O)CN1CCN(C)CC1`, the z-score is 1.46.

Turning to `CCCCn1c(C)c(C)c2c1ncn1nc(Cc3ccc(OC)cc3)nc21`, the z-score was 0.12.

With `Cc1nc2nc(N3C(=O)CCC3=O)[nH]n2c(=O)c1C`, the z-score is 0.34.

For `Brc1ccccc1C1Nc2cccc3cccc(c23)N1`, the z-score was 5.65 (active).

Regarding `Cc1ccc(-c2nnc3sc(-c4ccccn4)nn23)cc1`, the z-score was 1.2.

Regarding `CCC(C)NC(=O)Cn1c(=O)n(CC2CCC(C(=O)N3CCCC3)CC2)c(=O)c2sccc21` (stereo unspecified), the z-score was 0.29.

In the case of `CCOC(=O)N1CCN(c2cc(NCCO)c3c4c(onc24)-c2ccccc2C3=O)CC1`, the z-score is 2.61.

For `c1ccc(-c2nnc3sc(-c4ccc5c(c4)OCCO5)nn23)cc1`, the z-score is -0.37.

Regarding `O=C(Nc1nc2nc(-c3ccccc3)cc(=O)n2[nH]1)C1CCCCC1`, the z-score was 0.88.

For `CC1=C(C(=O)OCc2ccccc2)C(c2ccc(O)cc2)C2=C(CC(C)(C)CC2=O)N1` (stereo unspecified), the z-score was 1.82.

As for `COc1ncnc2sc(C(=O)O)c(C)c12`, the z-score is 1.15.

In the case of `Cc1ccn2c(=O)c(C(=O)NCCCOC(C)C)c(O)nc2c1`, the z-score is 0.76.

With `Cc1ccc(Nc2nc(NCc3ccco3)nc3c2cnn3C)c(C)c1`, the z-score was 3.66 (active).

In the case of `CCN(c1cccc(C)c1)c1c(-c2ccc(C)c(C)c2)c(=O)c1=O`, the z-score is 1.19.

Regarding `CC(C)NC(=O)NCCn1cnc2cc(C(=O)N(C)C)ccc21`, the z-score is -0.27.

Consider `Cc1nc(S(=O)(=O)Nc2ccc(C(C)C)cc2)cn1C`, for which the z-score was 1.64.

With `CCC(C)NC(=O)c1ccc(CN2C(=O)C(C)=C(c3ccc(C)cc3)S2(=O)=O)cc1` (stereo unspecified), the z-score was 1.92.

With `Cc1nc2c3cccnc3nn2c(C)c1CCC(=O)NC1CCCCC1`, the z-score is 0.03.

Consider `CCc1ccc(N2CCn3c2nc2c3c(=O)n(CC(=O)O)c(=O)n2C)cc1`, for which the z-score was 3.43.

For the compound `CSc1cccc(N2CC(c3nc4ccccc4n3CCN3CCOCC3)CC2=O)c1` (stereo unspecified), the z-score is 1.11.

For `CCOc1ccc(/C=C/c2nc(C#N)c(N3CCNCC3)o2)cc1`, the z-score is 0.65.

On to `O=S(=O)(c1ccc(Cl)cc1)c1nnn2c1nc(NC1CCCC1)c1sccc12`, for which the z-score was 7.09 (active).

In the case of `O=C1C(=O)N(CCCN2CCOCC2)C(c2ccc(F)cc2)/C1=C(\O)c1ccc(F)cc1` (stereo unspecified), the z-score is -0.23.

Turning to `CN(C)c1ccc(NC(=O)CSc2nc(-c3ccco3)cc(C(F)(F)F)n2)cc1`, the z-score was 0.28.

As for `CSc1nnc(-c2nonc2NC(C)=O)n1C`, the z-score was 0.81.

On to `CCCCn1c(=O)[nH]c(=O)c2sc(N)nc21`, for which the z-score is 0.78.

As to `C=CCc1ccccc1OCc1cc(=O)n2nc(-c3ccc(OC)cc3)sc2n1`, the z-score was -1.28.

As for `CCOc1ccc2nc(Nc3nc(C)c(CC)c(=O)[nH]3)nc(C)c2c1`, the z-score was 2.61.

In the case of `COc1ccc(-c2nc3sccn3c2Nc2ccc(Cl)cc2)cc1`, the z-score is 0.26.

As to `Cc1ccc(Nc2ncnc3c2cnn3C)c(C)c1`, the z-score was 0.03.

With `Cc1ccc2cc(-c3noc(CCC(N)=O)n3)c(=O)[nH]c2c1`, the z-score was 6.88 (active).

Consider `C#CCSc1nc2c(c(=O)[nH]1)C(c1ccc(O)c(O)c1)CC(=O)N2` (stereo unspecified), for which the z-score is 26.9 (active).

Consider `Cc1nnc2sc(-c3ccco3)nn12`, for which the z-score was -1.16.

Turning to `CCOc1ccccc1NS(=O)(=O)c1cc2c3c(c1)C(C)C(=O)N3CCC2` (stereo unspecified), the z-score is 2.12.

Consider `CCCNS(=O)(=O)c1ccc2c(c1)oc(=O)n2CC(=O)OCC`, for which the z-score was -3.16.

As to `O=C(O)C1Nc2ccc(Cl)cc2C2C=CCC12` (stereo unspecified), the z-score is 42 (active).

For `COc1cccc(-c2n[nH]c3c2C(c2cccs2)NC3=O)c1` (stereo unspecified), the z-score was 0.03.

Turning to `CCCN1C(=O)c2cc3sccc3n2CC1(C)C(=O)NC1CCC(C)CC1` (stereo unspecified), the z-score is 1.88.

For the compound `O=C(Nc1nccs1)c1cc(-c2ccc(Cl)cc2)on1`, the z-score is 15.3.

`O=c1c(N2CCN(C/C=C/c3ccccc3)CC2)csc2ccc(Cl)cc12`: the z-score was -2.75.
